# Source: PubChem BioAssay
# SRC2 inh: inhibition of GAL4-SRC2 driven luciferase reporter, primary screen, SRC2 inhibitor project, cell-based, luminescence. Nuclear receptor coactivator 2 (Homo sapiens), Q15596. HEK293 GAL4-SRC2 luciferase reporter. 370,000 compounds, 0.17% hits. inhibition, % at 9 µM;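 active = inhibition above the mean inhibition of all tested compounds plus 3 SD, set per campaign, cut at about 52% in these data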;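 note: 0% = DMSO treated cells and 100% = cells given Gossypol at 36 µM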
# NR5A2 inv ag: LRH-1 (NR5A2) inverse agonists, primary screen, cell-based, luminescence, HEK293T, StAR-luciferase reporter; Nuclear receptor subfamily 5 group A member 2 (Homo sapiens), O00482; LRH-1 transfected, 24 h; inhibition, % at 3.6 µM; 360,000 compounds, 0.13% hits;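 active = inhibition above the mean inhibition of all tested compounds plus 3 SD, cut at about 73% in these data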;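 note: 0% = DMSO wells and 100% = reporter-only cells lacking LRH-1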
# NCOA3 inh: SRC3 coactivator transcriptional activity inhibitors, primary screen, cell-based, luminescence | AID 588352, 2011 | inhibition, % at 3.6 µM | HEK293 GAL4-SRC3 luciferase reporter | 360,000 compounds, 0.17% hits;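 active = inhibition above a per-campaign cutoff, the mean of all compounds plus 3 SD, cut at about 60% in these data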;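 note: 0% = DMSO-treated cells and 100% = gossypol-treated cells at 36 µM; higher means less SRC3-driven luciferase light from the GAL4 reporter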
# SRC1 inh: SRC1 coactivator transcriptional activity inhibitors, primary screen, cell-based, luminescence | Nuclear receptor coactivator 1 (Homo sapiens), Q15788 | HEK293 GAL4-SRC1 luciferase reporter | inhibition, % at 3.6 µM | 360,000 compounds, 0.12% hits | AID 588354, 2011;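 active = inhibition above the campaign mean plus 3 SD, with each screening campaign given its own cutoff, cut at about 60% in these data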;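 note: 0% = DMSO treated cells and 100% = gossypol at 36 µM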
# Gli-Sufu block: Gli-Sufu pathway antagonists, primary screen, luciferase luminescence, Sufu-KO-LIGHT cells, uHTS. inhibition, % at 5 µM. Sufu-KO-LIGHT fibroblasts, Gli luciferase reporter luminescence. 340,000 compounds, 0.74% hits;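 active = inhibition above about 55%, limit read from the data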;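 note: 0% = DMSO-treated cells and 100% = wells with medium but no cells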
# NR2F2 inh: NR2F2 transcriptional activity inhibitors, primary screen, cell-based, luciferase reporter, HEK293T, luminescence | HEK293T NGFI-A luciferase reporter | inhibition, % at 8.6 µM | 370,000 compounds, 0.7% hits | AID 686940, 2013;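 active = inhibition above a per-plate cutoff, mean inhibition of test wells between control levels plus 3 SD, cut at about 38% in these data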;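 note: cells cotransfected with COUP-TFII expression vector driving the NGFI-A reporter; 0% = median of COUP-TF2 test wells and 100% = reporter-only cells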
# Target sequence (P24468 whole entry, looked up): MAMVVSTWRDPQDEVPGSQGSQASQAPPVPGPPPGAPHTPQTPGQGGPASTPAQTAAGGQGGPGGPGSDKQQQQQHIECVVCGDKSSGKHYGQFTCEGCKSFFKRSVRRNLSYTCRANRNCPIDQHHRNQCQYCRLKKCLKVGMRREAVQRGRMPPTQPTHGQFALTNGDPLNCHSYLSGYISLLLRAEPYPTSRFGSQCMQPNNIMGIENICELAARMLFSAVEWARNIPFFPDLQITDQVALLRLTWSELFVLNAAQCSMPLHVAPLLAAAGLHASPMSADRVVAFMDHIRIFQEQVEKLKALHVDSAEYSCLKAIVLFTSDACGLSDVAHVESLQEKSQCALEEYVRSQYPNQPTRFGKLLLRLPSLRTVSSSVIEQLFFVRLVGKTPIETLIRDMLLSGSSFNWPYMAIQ
# * hit, by the source's call; / = no result shown; ! = a repeat was not active. In the library only some 1.3% were active in any assay of this set; here they are far more common.
SMILES,SRC2 inh,NR5A2 inv ag,NCOA3 inh,SRC1 inh,Gli-Sufu block,NR2F2 inh
O=C(NC1CC1c1ccccc1)N1CCC(c2nc3ccc(Cl)cc3[nH]2)CC1 (centres undefined),11.9,/,/,/,/,2.8
Cc1ccc(C(=O)Nc2ccncc2)cc1S(=O)(=O)N1CCOCC1,-23.2,10.5,5.1,-4.9,-0.2,1.0
C(=NNc1ccc2ccccc2n1)c1ccccn1,-19.8,79.8*,68.4*,72.1*,/,-45.5
Cc1ccc(CN2CCNC(=O)C2CC(=O)N(C)CCc2ccccc2)cc1 (centres undefined),23.5,-2.8,-2.8,-24.8,22.3,8.0
CC(C)N1Cc2nnn(Cc3ccc(F)cc3)c2-c2cc(F)ccc2S1(=O)=O,1.2,/,/,/,/,1.3
CCOC(=O)N=Nc1c2ccccc2c2nc3no[nH]c3nc12,-19.4,6.1,88.9*,35.2,97.1*,-8.3
CCC(=O)/C=C1/Sc2ccccc2N1CC,-22.9,1.3,-0.5,-7.7,4.8,-8.1
O=C(Nc1sc2c(c1C(=O)O)CCCC2)c1ccc(F)cc1,-58.4,29.6,43.8,-0.1,-17.9,0.2
CC(C)(C)c1ccc(S(=O)(=O)N2CCCC2C(=O)N2CCc3ccccc3C2)cc1 (centres undefined),9.3,/,/,/,/,-2.9
O=C(/C(=C/c1ccc(Cl)cc1)c1nc2ccccc2[nH]1)c1cccs1,/,-6.8,61.9*,47.2,-14.6,/
CC(=O)NC(c1ccc(Cl)cc1)c1ccc2cccnc2c1O (centres undefined),29.4,60.3,34.8,28.2,79.8*,13.8
CCc1nnc2n1N=C(c1ccc(Br)cc1)CS2,4.3,-14.2,-4.5,3.3,1.0,9.8
Cn1nc(C(=O)NC2CCCN(Cc3ccccc3F)C2)c2ccccc2c1=O (centres undefined),28.0,-6.6,-3.1,4.9,19.5,4.2
Cc1ccccc1C(=O)N1CCC(Oc2cccnc2)CC1,4.3,/,/,/,/,6.7
O=C(CCCN1C(=O)/C(=C/c2ccccc2Cl)SC1=S)NNC(=O)c1ccncc1,57.9*,17.5,36.5,31.6,5.9,37.0
Cc1ccc(-n2c(Cc3cccs3)nnc2SCc2ccc(Br)cc2)cc1,18.9,/,/,/,/,2.2
CCCCCCCCCCCCCCCCn1cc[n+](CC(C)=O)c1,/,24.4,7.7,6.5,73.3*,/
N#CC(c1cccc(Cl)c1)c1ccc2c(C(F)(F)F)cc(C(F)(F)F)nc2n1 (centres undefined),28.1,99.0*,41.4,22.1,88.4*,-2.7
CC(C)C[C@H]1CN=C(N(C)C)N1CC1CCCC1,-18.3,11.5,6.8,-6.5,47.3,3.8
CC(C)(N[C@@H](Cc1c[nH]c2ccccc12)C(=O)NCCc1c[nH]c2ccccc12)C(=O)NC1CCCCC1,/,/,/,/,/,16.2
CCOc1ccc2nc3cc(NCc4ccc(OC)cc4)ccc3c(N)c2c1,/,6.1,-20.8,-26.1,63.6*,/
COc1ccc(N=C(NN)c2ccc3ccccc3n2)cc1,62.7*,77.3*,45.9,54.3,48.5,74.7*
Cc1ccc(Nc2nc(-c3ccc(O)c(O)c3)cs2)nc1,14.4,/,/,/,64.2*,-16.9
NC(=S)NN=Cc1nccc2ccccc12,4.2,78.3*,79.1*,78.9*,64.5*,-41.0
Cc1ccc(/C=N/Nc2ccnc3cc(Cl)ccc23)c(C)c1,20.7,10.2,14.1,19.0,60.1*,5.7
SMILES,SRC2 inh,NR5A2 inv ag,NCOA3 inh,SRC1 inh,Gli-Sufu block,NR2F2 inh
COc1ccc(CNS(=O)(=O)CC2NCc3cc(OC)ccc32)cc1 (centres undefined),-15.1,/,/,/,/,13.9
C=CS(=O)(=O)c1ccc(Oc2ccc(S(=O)(=O)C=C)cc2)cc1,70.2*,9.2,-135.0,-294.6,6.0,74.6*
COc1cccc(N(C(=O)CCl)C(C(=O)NCCc2ccccc2)c2cccs2)c1 (centres undefined),61.4*,25.6,68.1*,27.9,92.8*,7.3
COC(=O)C[C@H]1CC[C@H]2[C@@H](COc3ccc(NC(=O)Nc4ccccc4)cc3C(=O)N2C)O1,5.3,/,/,/,/,-3.7
CCc1nc(C)cn1S(=O)(=O)c1cc(C)c(OC)cc1C,-11.0,-31.0,-2.0,-17.3,0.7,-8.7
COc1ccc(C(=O)CSc2nnc(-c3n[nH]c4c3CCC4)n2N)cc1OC,-145.1,/,/,/,/,-131.4
O=C(NC1CCCCN(Cc2ccc(Cl)cc2)C1=O)c1ccc2ccccc2c1 (centres undefined),8.7,/,/,/,/,-4.6
CCOc1ccccc1NC(=O)C(NCC1CCCCC1)c1ccccc1 (centres undefined),14.8,6.7,17.1,1.1,34.5,11.1
O=c1[nH]cnc2c1nnn2C1OC(CO)C(O)C1O (centres undefined),22.8,84.6*,60.7,41.0,/,-9.9
COc1ccc(N2C(=O)c3n[nH]c(C)c3C2c2ccccc2)cc1 (centres undefined),9.0,/,/,/,/,-29.2
COc1ccc(CNC(=O)c2cc3c(C)nc4ccccc4c3o2)c(OC)c1,/,42.5,-9.7,36.4,56.6*,/
O=C(/C=C/c1ccc(O)cc1)c1ccc(NC2=C(N3CCCCC3)C(=O)c3ccccc3C2=O)cc1,1.7,76.1*,41.8,26.3,19.7,10.9
C=CCN1[C@H](C)COc2cccc(N3CCCC3)c2S1(=O)=O,23.1,/,/,/,/,-2.2
COc1ccc(N(C(=O)CCl)C(C(=O)NCCc2ccccc2)c2cccs2)cc1Cl (centres undefined),47.8,39.6,76.3*,2.7,95.7*,25.9
CCOc1ccc(NC(=O)Cn2cc(C(C)=O)c3ccccc32)cc1,4.1,50.5,-7.2,8.5,15.4,4.2
Brc1ccc(C2=CC(c3cccs3)n3ncnc3N2)cc1 (centres undefined),1.7,25.1,-2.7,-13.4,98.2*,3.7
CCCS(=O)(=O)Nc1ccc(Nc2c3ccccc3nc3ccccc23)c(OC)c1,-24.8,33.4,69.9*,66.1*,79.1*,-68.4
CCCCc1ccc(N=N/C(C(=O)Nc2ccccc2OC)=C(/C)O)cc1,10.8,-20.0,-6.8,-0.9,2.9,-10.9
CN(C)c1ccc(C=c2c3cc(O)ccc3n3c2cc(-c2ccccc2)[n+]3C)cc1,-14.4,31.2,25.9,-0.5,71.8*,17.6
Nn1c(SCC(=O)Nc2ccc(OCc3ccccc3)cc2)nnc1-c1cc(-c2ccc(F)cc2)n[nH]1,4.8,/,/,/,/,-18.2
C=C1C(=O)[C@]23C[C@H]1CCC2[C@@]1(C)C(C[C@@H]3O)[C@](C)(C(=O)OC)CC[C@@H]1O (some centres undefined),63.6*,47.9,40.4,43.0,/,27.2
Nc1[nH]c2cc(Cl)ccc2c1C(=O)NCCc1ccc(Cl)cc1,1.6,/,/,/,/,-5.5
CCC(=O)N1c2ccc(S(=O)(=O)N3CCN(c4ccc([N+](=O)[O-])cc4)CC3)cc2CC1C (centres undefined),7.9,11.6,14.3,11.8,57.5*,9.1
CN(c1nc2ccccc2[nH]c1=O)C1CCCCC1,-25.8,38.5,-2.4,2.0,56.7*,-3.6
